ssDAF12 agonist = activates DAF-12 receptor from parasite S. stercoralis | activation, % at 6.8 µM | hit rate 1% among 370,000 | HEK293 ssDAF-12/GRIP1 lit1-tk-luc reporter, luminescence; % of 3 µM dafachronic acid response;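 active = activation above the mean over all tested compounds plus 3 SD, cut at about 0.9% in these data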;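 note: 0% = DMSO-only wells and 100% = 3 µM delta7-dafachronic acid wells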
DAX1 inh-1 = inhibitors of DAX1 repression of SF-1 activated StAR promoter; hit rate 1.1% among 370,000; inhibition, % at 6.8 µM; HEK293T StAR-luciferase reporter, SF-1/DAX-1 repression relief; AID 652010;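 active = inhibition above the mean over all tested compounds plus 3 SD, cut at about 3.6% in these data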;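 note: 0% = DAX-1 cells with DMSO and 100% = cells lacking DAX-1 with DMSO; higher inhibition means more luminescence from relief of DAX-1 repression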
DAX1 inh-2 = inhibits human nuclear receptor DAX1. P51843. HEK293 Gal4-DAX1 luciferase reporter, luminescence. inhibition, % at 6.75 µM. hit rate 0.99% among 340,000. AID 504766;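 active = inhibition above the mean over all tested compounds plus 3 SD, cut at about 4.2% in these data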;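 note: 0% = DAX1-transfected cells with DMSO and 100% = empty-vector control cells with DMSO; inhibition shows as a rise in luminescence from relieved DAX1 repression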
Target sequence (P51843 207-470 limits assumed): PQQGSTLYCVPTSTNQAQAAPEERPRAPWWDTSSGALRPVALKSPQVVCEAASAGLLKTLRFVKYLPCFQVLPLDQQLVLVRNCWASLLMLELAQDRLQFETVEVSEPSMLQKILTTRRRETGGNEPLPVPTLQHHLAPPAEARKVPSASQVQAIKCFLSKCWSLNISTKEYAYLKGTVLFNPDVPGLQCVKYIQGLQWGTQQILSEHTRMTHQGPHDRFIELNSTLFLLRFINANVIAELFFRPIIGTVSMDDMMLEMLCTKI
hcDAF-12 act = activators of H. contortus DAF-12 nuclear receptor. HEK293 hcDAF-12 lit1-tk-luc reporter, luminescence; 0% DMSO, 100% Δ7-dafachronic acid. activation, % at 6.8 µM. hit rate 1.4% among 370,000. AID 652067;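 active = activation above the mean of all tested compounds plus 3 SD, cut at about 5.5% in these data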;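 note: 100% = response to 3 µM Δ7-dafachronic acid high control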
hgDAF-12 ag = agonists of H. glycines DAF-12 nuclear receptor; HEK293 GAL4-hgDAF12 UAS-luciferase reporter, agonist luminescence; normalized to butyrate control; activation, % at 6.8 µM; hit rate 1.8% among 370,000;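 active = activation above a cutoff set at the mean of all screened compounds plus 3 SD, cut at about 10% in these data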;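 note: 0% = DMSO wells and 100% = sodium butyrate wells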
DAX1 inh confirm = confirmation of human DAX1 (NR0B1) inhibitors; HEK293T StAR-promoter luciferase reporter, SF-1/DAX-1 repression; hit rate 87% among 2,400; inhibition, % at 6.8 µM; AID 652134; shares compounds with DAX1 inh-1;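 active = inhibition above the average of every tested compound plus 3 SD, cut at about 3.8% in these data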;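 note: 0% = DAX-1 cells with DMSO and 100% = no DAX-1 control cells with DMSO; active compounds raise luminescence by relieving repression of the StAR reporter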
SF1 AF2mut Luc = counter-screen for DAX1 inhibitors: nonselective inhibitors with SF-1 AF2 mutant; shares compounds with DAX1 inh-1; HEK293 StAR-luciferase, luminescence; inhibition, % at 6.8 µM; hit rate 78% among 2,400; AID 652136;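 active = inhibition above the mean of all tested compounds plus 3 SD, cut at about 3% in these data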;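 note: 0% = DAX-1 transfected cells with DMSO and 100% = cells without DAX-1 with DMSO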
* marks the source's active call; other numbers are inactive results. The list is not random: actives were taken first. Their share in the collection is about 4.1%.

CCn1ccc(C(=O)Nc2ncc(C)s2)n1 was read as ssDAF12 agonist 0, DAX1 inh-1 8.9*, DAX1 inh-2 1, hcDAF-12 act 3, hgDAF-12 ag 8, DAX1 inh confirm 9.4* and SF1 AF2mut Luc 4.4*.
CCNc1nc(NCC)n2c(SCC(=O)Nc3ccccc3F)nnc2n1 was read as ssDAF12 agonist -1, DAX1 inh-1 4.5*, DAX1 inh-2 1, hcDAF-12 act -2, hgDAF-12 ag -4, DAX1 inh confirm 1 and SF1 AF2mut Luc 1.
Screening O=C(NCc1ccccc1)[C@@H]1CCCN1C(=O)[C@H]1CCCN1C(=O)c1ccc(F)c(F)c1 returned ssDAF12 agonist -1, DAX1 inh-1 0, hcDAF-12 act 1 and hgDAF-12 ag -2.
Screening COc1ccc(CCNS(=O)(=O)CCNC(=O)c2ccccc2)cc1 returned ssDAF12 agonist -1, DAX1 inh-1 -1, DAX1 inh-2 -1, hcDAF-12 act 0 and hgDAF-12 ag 1.
For C=CCn1c(=O)c(C(=O)Nc2ccccc2C(=O)OCC)c(O)c2ccccc21 the results were ssDAF12 agonist -1, DAX1 inh-1 -1, DAX1 inh-2 0, hcDAF-12 act 1 and hgDAF-12 ag -1.
Screening CCOC(=O)c1[nH]c2ccccc2c1NC(=O)NC(C)C returned ssDAF12 agonist 0, DAX1 inh-1 0, DAX1 inh-2 3, hcDAF-12 act 4 and hgDAF-12 ag 0.
`CC(C)(C)c1ccc(-c2nnc(SCC(=O)NCC3CCCO3)n2N)cc1` (configuration not stated) gave ssDAF12 agonist -1, DAX1 inh-1 6.5*, DAX1 inh-2 1, hcDAF-12 act 1, hgDAF-12 ag -1, DAX1 inh confirm 3 and SF1 AF2mut Luc 1.
For COc1cccc(C(=O)N2CCC[C@@H]2C(=O)N2CCC[C@@H]2C(=O)NCc2ccccc2)c1 the results were ssDAF12 agonist -1, DAX1 inh-1 -1, hcDAF-12 act -1 and hgDAF-12 ag -1.
`CC(=O)Nc1nnc(COc2ccc(Cl)cc2)s1` gave ssDAF12 agonist 1, DAX1 inh-1 5.5*, DAX1 inh-2 2, hcDAF-12 act 3, hgDAF-12 ag 13*, DAX1 inh confirm 6.2* and SF1 AF2mut Luc 3.0*.
`CN(Cc1ccccc1)C(=O)c1cccc(NC(=O)Cc2cccc(NC(=O)C3CCN(C(=O)CCc4ccccc4)CC3)c2)c1` gave ssDAF12 agonist -1, DAX1 inh-1 -2, hcDAF-12 act -3 and hgDAF-12 ag 4.
`COc1ccc(NC(=O)COCC(=O)Nc2ccc(C)cc2)cc1` gave ssDAF12 agonist -1, DAX1 inh-1 0, DAX1 inh-2 5.6*, hcDAF-12 act 0 and hgDAF-12 ag -1.
For Cc1ccc(CNC(=O)Nc2cccc(C)c2)cc1 the results were ssDAF12 agonist -1, DAX1 inh-1 0, DAX1 inh-2 -1, hcDAF-12 act 4 and hgDAF-12 ag 13*.
Screening COc1ccc2nc(N3CCN(C(=O)C4COc5ccccc5O4)CC3)sc2c1 (configuration not stated) returned ssDAF12 agonist -1, DAX1 inh-1 7.1*, DAX1 inh-2 0, hcDAF-12 act 2, hgDAF-12 ag 10, DAX1 inh confirm 11* and SF1 AF2mut Luc 5.5*.
Screening CNc1cc(-c2ccc(CC#N)cc2)ncn1 returned ssDAF12 agonist -1, DAX1 inh-1 4.5*, hcDAF-12 act 3, hgDAF-12 ag 8, DAX1 inh confirm 6.8* and SF1 AF2mut Luc 5.5*.
C[C@@H]1CCCCO[C@@H](CN(C)C(=O)Nc2ccc(C(F)(F)F)cc2)[C@@H](C)CN([C@H](C)CO)C(=O)c2cc(NS(=O)(=O)c3ccc(Cl)cc3)ccc2O1 was read as ssDAF12 agonist -1, DAX1 inh-1 -1, hcDAF-12 act 0 and hgDAF-12 ag -3.
For COc1ccc(NC(=O)c2csc3c2CCCCC3)c(OC)c1 the results were ssDAF12 agonist -1, DAX1 inh-1 0, DAX1 inh-2 1, hcDAF-12 act 3 and hgDAF-12 ag 1.
Screening COc1ccc(S[C@]2(C(=O)N3CCN(c4ncccn4)CC3)CC(=O)N(c3ccc(C#N)cc3)[C@@H]2c2ccc(OC)cc2)cc1 returned ssDAF12 agonist -2, DAX1 inh-1 -1, hcDAF-12 act -3 and hgDAF-12 ag -5.
For Cc1ccc(NC(=O)N2CCCCCC2)cc1C the results were ssDAF12 agonist 0, DAX1 inh-1 5.9*, DAX1 inh-2 2, hcDAF-12 act 3, hgDAF-12 ag 5, DAX1 inh confirm 8.1* and SF1 AF2mut Luc 5.4*.
Screening C=CCn1c(C)cc(C(=O)COc2ncnc3sccc23)c1C returned ssDAF12 agonist 0, DAX1 inh-1 5.2*, DAX1 inh-2 1, hcDAF-12 act 6.3*, hgDAF-12 ag 11*, DAX1 inh confirm 14* and SF1 AF2mut Luc 6.5*.
For CCC(=O)C1CCCN(C(=O)c2ccc3nc(-c4cccc(OC)c4)oc3c2)C1 (configuration not stated) the results were ssDAF12 agonist 0, DAX1 inh-1 7.0*, DAX1 inh-2 0, hcDAF-12 act 5, hgDAF-12 ag 10, DAX1 inh confirm 8.3* and SF1 AF2mut Luc 5.7*.
Screening O=C(/C=C(\Nc1cc(Cl)c(F)c(Cl)c1)c1ccccc1)c1ccccc1 returned ssDAF12 agonist -1, DAX1 inh-1 0, hcDAF-12 act 2 and hgDAF-12 ag 1.
For Cc1cc(C)nc(NC(=S)N2CCN(c3ccc(Cl)c(Cl)c3)CC2)c1 the results were ssDAF12 agonist -2, hcDAF-12 act -4 and hgDAF-12 ag 2.
Screening C[C@H]1CCC[C@H](O)CC(=O)c2c(O)cc(O)cc2CC(=O)O1 returned ssDAF12 agonist 0, DAX1 inh-1 -3, hcDAF-12 act -3 and hgDAF-12 ag -9.
Screening COc1ccc(-c2sc3ccccc3c2-c2ccc(OC)cc2F)cc1 returned ssDAF12 agonist -1, DAX1 inh-1 5.3*, hcDAF-12 act 2, hgDAF-12 ag 3, DAX1 inh confirm 1 and SF1 AF2mut Luc 2.
COC(=O)Cc1nnn2c1[C@H](C)[C@H](c1ccccc1Br)OC[C@H](C)C2 was read as ssDAF12 agonist -1, DAX1 inh-1 -1, hcDAF-12 act -1 and hgDAF-12 ag 0.
S=C(Nc1ccccc1)Nc1nc2ccccc2n1CCOc1ccc(Br)cc1 was read as ssDAF12 agonist -1, DAX1 inh-1 0, DAX1 inh-2 1, hcDAF-12 act -1 and hgDAF-12 ag -2.
